Common to all, as to assay: NCI-60 one-dose screen, 48 h (100 = growth as untreated, 0 = no growth, -100 = all killed)
Holding throughout (details): 10 µM

The subject of test [1] is HT29 colon.
The subject of test [2] is SNB-75 CNS.
In test [3] the test system is SNB-19 CNS.
The subject of test [4] is U251 CNS.
Test [5] has as its system PC-3 prostate.
The subject of test [6] is SK-MEL-5 melanoma.
Test [7] deals with UACC-62 melanoma.
Test [8] relates to LOX IMVI melanoma.
Test [9] concerns SK-MEL-28 melanoma.
For test [10], the system named is EKVX NSCLC.
Test [11] deals with SN12C renal.
Test [12] has as its system UO-31 renal.
The subject of test [13] is TK-10 renal.
The subject of test [14] is ACHN renal.
Test [15] relates to CAKI-1 renal.
In test [16] the test system is A498 renal.
Test [17] concerns CCRF-CEM leukemia.
The test system of test [18] is MOLT-4 leukemia.
Test [19] deals with SR leukemia.
The test system of test [20] is SK-MEL-2 melanoma.

About 83,000 compounds went through this panel and 20% of them were active in at least one assay; those are over-represented in the sample as a whole.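 Activity criterion: percent growth below 10, measured after cells in 96-well plates were exposed to a single compound concentration for 48 hours.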 A number with no mark means an inactive call. Calls of active or inactive are those of the source.

Regarding `Nc1ncnc2[nH]c(=O)[nH]c12`, the growth in [1] is 105%; in [2], 84.6%; in test [3], 97.5%; in test [4], 97.8%; in test [5] it was 201%; in test [6] it was 100%. In addition, the growth in test [7] was 92.3%; in test [8], 95.2%; in test [9] it was 107%; in [10] it was 83.2%; in test [11], 90.9%; in test [12], 105%. In addition, the growth in test [13] was 99.3%; in test [14], 98.9%; in test [15], 6.82% (active); in test [16] it was 128%; in test [17] it was 125%; in test [18], 138%. Moreover, the growth in test [19] was 26.1%.
As to `CSc1nc(=O)n(Cc2ccc(Cl)cc2)c(=O)[nH]1`, the growth in test [1] is 109%; in test [2], 74.6%; in test [3], 108%; in [4] it was 94.6%; in [5], 101%; in test [6], 110%. The growth was 112% in [7]; 96.8% in test [8]; 107% in test [9]; 116% in test [20]; 107% in [11]; 112% in [12]. The growth in test [14] was 103%; in test [15] it was 112%; in [16], 103%; in [17], 100%; in test [18], 105%; in test [19], 95.5%.
In the case of `O=C1OCC2=C1C(c1cccc(Cl)c1)c1cc3c(cc1N2CCO)OCCO3` (stereo not given), the growth in test [1] was 2.11% (active); in test [2], 29.2%; in [3], 37.4%; in test [4] it was 0.324% (active); in test [5], 21.3%; in test [6], -8.57% (active). Besides, the growth in test [7] was 27.9%; in [8] it was 22.2%; in test [9], 57.7%; in [10], 49.4%; in test [11], 30%; in test [12] it was 22.1%. Also, the growth in [13] is 68.4%; in [14], 30.5%; in [15], 19.9%; in test [16] it was -18.1% (active); in [17], 6.58% (active); in test [18], 21.1%. The growth in [19] is 32.4%.
Regarding `COc1ccc(-c2nn(-c3cccc(NC(=O)c4cccc(C(F)(F)F)c4)c3)cc2-c2ccncc2)cc1Cl`, the growth in [1] is 8.18% (active); in test [2] it was 6.59% (active); in test [3], 79.6%; in test [4] it was -3.25% (active); in test [5], 14%; in test [6], 23.7%. Besides, the growth was 38.2% in [7]; 28.6% in test [8]; 40.6% in test [9]; 45.3% in test [11]; 13.9% in test [12]; 41% in test [13]. Besides, the growth in test [14] is 36.8%; in test [15], 11.3%; in test [16] it was -11.9% (active); in test [17], 7.1% (active); in test [18] it was 24%; in test [19], 4.46% (active).
As to `COc1cc2c(cc1OC)N(CCO)C1=C(C(=O)OC1)C2c1ccc(Cl)c(Cl)c1` (stereo not given), the growth in test [1] was 94%; in test [2] it was 106%; in test [3] it was 98.3%; in test [4], 96.8%; in test [5], 99.2%; in [6], 99.5%. In addition, the growth is 101% in test [7]; 95.9% in test [8]; 120% in test [9]; 87% in test [10]; 108% in [11]; 82.3% in test [12]. For the same compound, the growth in test [13] is 98.7%; in test [14], 107%; in test [15] it was 107%; in test [16], 89.3%; in [17], 92.6%; in [18], 73.7%. Moreover, the growth in test [19] is 86%.
In the case of `COc1ccc2c(c1)N(CCO)C1=C(C(=O)OC1)C2c1ccc(OC)c(OC)c1` (stereo not given), the growth in test [1] is 9.84% (active); in [2] it was 16.2%; in test [3], 53.2%; in test [4], 34.5%; in test [5], 38%; in test [6], 16.9%. Further, the growth in test [7] was 27.3%; in [8], 38.2%; in test [9], 61.6%; in test [10] it was 67%; in test [11] it was 60.8%; in test [12], 60.9%. Besides, the growth in [13] is 59.3%; in test [14] it was 43.7%; in [15], 52.3%; in [16], 14.9%; in test [17], 34.2%; in test [18], 43.4%. In addition, the growth in test [19] was 21%.
For `COc1ccc2c(c1)N(CCO)C1=C(C(=O)OC1)C2c1ccccc1` (stereo not given), the growth in test [1] was 1.72% (active); in test [2], 14.6%; in [3] it was 41.1%; in test [4] it was 20.9%; in test [5], 27.1%; in [6], 9.35% (active). Besides, the growth is 20.1% in test [7]; 43.3% in test [8]; 53.7% in test [9]; 45% in test [10]; 48.1% in [11]; 47.1% in test [12]. In addition, the growth is 44.7% in test [13]; 14.9% in [15]; -5.47% (active) in test [16]; 20% in [17]; 35.4% in test [18]; 20.7% in test [19].
As for `CCOC(=O)C(NC(=O)C(Cl)Cl)C(O)c1ccccc1` (stereo not given), the growth in test [1] is 107%; in test [2] it was 91.3%; in test [3] it was 101%; in test [4], 101%; in test [5], -0.104% (active); in [6], 91.4%. Moreover, the growth in [7] was 94.2%; in [8], 99.9%; in test [9] it was 144%; in test [10], 109%; in test [11], 98.8%; in [12], 97.6%. In addition, the growth is 104% in test [13]; 107% in [14]; 99.2% in test [16]; 150% in [17]; 98.3% in [18]; 107% in test [19].
Consider `Cc1ncc(-c2ccoc2)c(NC2CCCCCC2)n1`, for which the growth in test [1] was 99.4%; in test [2] it was 97%; in test [3] it was 105%; in test [4], 93.5%; in test [5], 105%; in test [6], 99.6%. The growth in [7] was 104%; in [8], 96.9%; in test [9], 128%; in test [11] it was 98.5%; in test [12] it was 71.7%; in test [13], 109%. The growth in [14] was 99.6%; in test [15], 94.4%; in test [16], 105%; in [17] it was 107%; in [18], 84%; in [19] it was 96.1%.
For `O=[N+]([O-])c1ccc(Oc2cccnc2)c([N+](=O)[O-])c1`, the growth in test [1] is -4.49% (active); in test [2], 87.7%; in test [3] it was 106%; in test [4], 85.7%; in test [5] it was 83.1%; in [6] it was 79.1%. The growth in [7] is 84.5%; in test [8], 24.1%; in test [9], 97.6%; in test [10] it was 93.9%; in test [11], 97%; in [12], 58.3%. Further, the growth was 67.5% in test [13]; 72.4% in [14]; -9.25% (active) in test [15]; 89.3% in test [16]; 20.1% in test [17]; 76.4% in test [18]. For the same compound, the growth in test [19] was 21.1%.
On to `O=C(Nc1cccc(-n2cc(-c3ccncc3)c(-c3ccc(O)c(Cl)c3)n2)c1)c1cccc(C(F)(F)F)c1`, for which the growth in [1] was 31.8%; in test [2], 39.4%; in [3] it was 69.7%; in [4], -27.9% (active); in test [5], 21%; in [6], 34.6%. In addition, the growth in test [7] was 37.9%; in test [8] it was 33%; in test [9], 43.9%; in test [11], 49.9%; in test [12], 15.8%; in [13], 46.9%. Further, the growth in test [14] is 29.6%; in [15], 12.2%; in test [16], 57.7%; in test [17] it was 19.8%; in [18], 29.8%; in test [19] it was 18.4%.
Consider `COc1cc(-c2cc(/C=C/C(=O)c3ccc4c(c3)OCO4)[nH]n2)cc(OC)c1OC`, for which the growth was 43% in test [1]; 69.7% in test [2]; 66.5% in test [3]; 43% in [4]; 59% in test [5]; 95.9% in [6]. Besides, the growth in [7] is 78.9%; in test [8], 42.8%; in test [9], 94.3%; in test [20], 100%; in [11] it was 63.9%; in test [12] it was 38.7%. The growth in test [14] is 84.6%; in test [15], 59.7%; in [16] it was 73.7%; in test [17], 0.141% (active); in [18], 52.7%; in [19], -15.1% (active).
Turning to `O=C1OCC2=C1C(c1cccc(Cl)c1)c1cc3c(cc1N2CCO)CCC3` (stereo not given), the growth in [1] was -9.18% (active); in test [2], 40.5%; in [3], 29.8%; in [4], 3.51% (active); in test [5] it was 20.4%; in [6], -8.14% (active). Further, the growth in [7] is 26.6%; in [8], 12.6%; in test [9], 59.2%; in [10], 38.9%; in test [11], 21.1%; in test [12], 19%. Besides, the growth in test [13] is 56.6%; in test [14], 25.5%; in test [15], 11.2%; in [16] it was -20.5% (active); in [17] it was 10.4%; in test [18] it was 13.7%. The growth in test [19] was 27.6%.
`CCc1ccc2c(c1)N(CCO)C1=C(C(=O)OC1)C2c1cc(OC)c(OC)c(OC)c1` (stereo not given): the growth in [1] was -24.2% (active); in test [2], 49.3%; in test [3], 21.7%; in test [4], 10.9%; in [5], 26.9%; in [6], -14.5% (active). Also, the growth was 16.2% in [7]; 25% in test [8]; 64.5% in test [9]; 29.9% in [10]; 28.8% in test [11]; 35.5% in [12]. The growth in test [13] is 57.9%; in [14], 32.2%; in test [15], 11.4%; in test [16] it was -13.7% (active); in [17], 10.2%; in test [18], 11.4%. Moreover, the growth in test [19] was 12%.
Turning to `CCCCCCCNc1nc(C=O)ncc1-c1ccc(C(F)(F)F)cc1`, the growth in test [1] is 86.8%; in test [2], 97%; in [3] it was 91.1%; in test [4], 86.1%; in [5], 79.8%; in test [6], 97.6%. The growth was 116% in test [7]; 90.7% in [8]; 104% in test [9]; 101% in [11]; 63.1% in [12]; 97% in test [13]. In addition, the growth was 104% in test [14]; 98.4% in test [15]; 86.2% in [16]; 83.9% in test [17]; 86.5% in test [18]; -2.53% (active) in test [19].
As to `COc1ccc(-c2nn(-c3cccc(NC(=O)c4ccc5c(c4)OCCO5)c3)cc2-c2ccncc2)cc1Cl`, the growth was 0.486% (active) in test [1]; 2.6% (active) in test [2]; 70.8% in test [3]; -9.64% (active) in test [4]; 10.4% in [5]; 20% in test [6]. Also, the growth in test [7] is 34.1%; in test [8], 29.9%; in test [9], 38.3%; in test [11], 51.6%; in test [12], 16%; in [13], 36.2%. In addition, the growth in test [14] is 41.4%; in test [15], 15%; in test [16], -19.3% (active); in [17], 7.54% (active); in test [18], 11.3%; in [19], -9.34% (active).

Source of the values: PubChem BioAssay (NCI).
